Calls of active or inactive are those of the source. How the source made its calls: active means hit-call score of the fitted dose curve at least 0.9, where 1 is the maximum; inactive means score below 0.9.
These compounds were tested against Paired box protein Pax-6 (Homo sapiens) (UniProt P26367) (assay: ATG_Pax6_CIS: Attagene CIS-FACTORIAL HepG2 Assay for human Paired Box 6 (PAX6) (AID 2282956)). Settings: HepG2 CIS-FACTORIAL PAX6 reporter transcription, RNA readout; actives raise or lower the signal.
Chain of Paired box protein Pax-6 (Homo sapiens) (P26367 whole entry, looked up): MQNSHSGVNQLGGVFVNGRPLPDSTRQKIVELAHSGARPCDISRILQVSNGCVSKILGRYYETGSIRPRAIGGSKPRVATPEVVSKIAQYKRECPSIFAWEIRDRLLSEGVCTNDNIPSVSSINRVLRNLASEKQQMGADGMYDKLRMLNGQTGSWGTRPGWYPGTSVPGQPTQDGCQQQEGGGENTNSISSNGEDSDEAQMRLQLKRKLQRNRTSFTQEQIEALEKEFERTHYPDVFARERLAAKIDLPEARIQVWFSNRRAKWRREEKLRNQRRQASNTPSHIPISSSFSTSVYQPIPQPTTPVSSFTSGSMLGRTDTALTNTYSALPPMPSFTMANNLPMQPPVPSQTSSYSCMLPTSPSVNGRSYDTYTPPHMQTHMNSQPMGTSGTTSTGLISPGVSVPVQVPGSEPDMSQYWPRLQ
Description: ATG_CIS is a cell-based, multiplexed-readout assay that uses HepG2, a human liver cell line, with measurements taken at 24 hours after chemical dosing in a 24-well plate.ATG_Pax6_CIS is one of 52 assay component(s) measured or calculated from the ATG_CIS assay. It is designed to make measurements of mRNA induction, a form of inducible reporter, as detected with fluorescence intensity signals by Reverse transcription polymerase chain reaction (RT-PCR) and Capillary electrophoresis technology.Data from the assay component ATG_Pax6_CIS was analyzed into 1 assay endpoint. This assay endpoint, ATG_Pax6_CIS, was analyzed with bidirectional fitting relative to DMSO as the negative control and baseline of activity. Using a type of inducible reporter, measures of mRNA for gain or loss-of-signal activity can be used to understand the reporter gene at the transcription factor-level as they relate to the gene PAX6. Furthermore, this assay endpoint can be referred to as a primary readout, because this assay has produced multiple assay endpoints where this one serves a reporter gene function. To generalize the intended target to other relatable targets, this assay endpoint is annotated to the dna binding intended target family, where the subfamily is paired box protein.
Human liver HepG2 cells are transiently transfected with multiple reporter transcription units (MRTUs) in 6-well plates using FuGene 6 reagent (Roche; 3 ml FuGene/1 mg DNA). The MRTU constructs are regulated by a cis-regulating element (promoter). […] A major difference between the CIS and TRANS system is that in CIS activities of endogenous TFs are measured, whereas the TRANS assay evaluates changes in activities of exogenous, chimeric NR-Gal4 proteins. […] At the end of 24 hour incubation, total RNA was isolated using TriZol reagent (Invitrogen). The isolated RNA is then reverse-transcribed using oligo(dT) primer and Mo-MLV reverse transcriptase (Invitrogen) with DNAse I (Ambion) treatment for 30 min. The one-tenth of the produced cDNA was amplified by PCR using Taq DNA polymerase (Invitrogen) and two reporter sequence-specific primers. The PCR products were fluorescently labeled by primer extension with 6-arboxyfluorescein (6-FAM) 5'-labeled reporter sequence-specific primer (2 min at 95 C, 20 s at 68 C and 10 min at 72 C) and these products were digested with 5U of HpaI (New England Biolabs) for 2h at 37 C. The fragments were purified using Qiaquick PCR columns (Qiagen), analyzed on an ABI 3130xL genetic analyzer (Applied Biosystems) with peak positions identified by using a set of X-rhodamine (ROX)-labeled MapMarker1000 molecular weight standards (BioVentures). The raw capillary electrophoresis data was processed using Attagraph software (Attagene).
N#[N+]c1ccc2c(S(=O)(=O)[O-])cccc2c1O was tested, and the outcome was “inactive”. With CCCCCC/C=C\CCCCCCCC(=O)O the outcome was “inactive”. In the case of CC(=O)OCC(=O)[C@@]12N=C(C)O[C@@H]1C[C@H]1[C@@H]3CCC4=CC(=O)C=C[C@]4(C)[C@H]3[C@@H](O)C[C@@]12C, the outcome is reported as “inactive”. For CCCCCCCCCCCSCC(=O)O, the AC50 was 100 µM (active). With O=C(Oc1ccccc1)c1ccc2ccccc2c1O the outcome was “inactive”. With CN(C)c1ccc(N=Nc2ccccc2C(=O)O)cc1 the AC50 was 35.1 µM (active). In the case of O=c1n(CCO)c(=O)n(CCO)c(=O)n1CCO, the outcome is reported as “inactive”. Cc1cccc(OCCOc2cccc(C)c2)c1 was tested, and the outcome was “inactive”. For CC(C)=CC1CC(C)CCO1 (stereo not given), the outcome was “inactive”. In the case of COc1cc(C)ccc1C(C)C, the outcome is reported as “inactive”. CNC(=S)N(C)C was tested, and the outcome was “inactive”. CCCCCC(C)O (stereo not given) was tested, and the outcome was “inactive”. With CCCCC(CC)COC(=O)c1ccccc1O (stereo not given) the outcome was “inactive”. For CCCCC/C=C\C/C=C\CCCCCCCC(=O)OC, the AC50 was 73.3 µM (active). With NC(=O)N=NC(N)=O the outcome was “inactive”. O=C1CC2CC1C1CCCC21 (stereo not given) was tested, and the outcome was “inactive”. SCCc1cnccn1 was tested, and the outcome was “inactive”. With O=c1c2ccccc2oc2ccccc12 the outcome was “inactive”. O=C(O)Cc1c(Cl)ccc(Cl)c1Cl was tested, and the outcome was “inactive”. CCOC(=O)N1CCC(=C2c3ccc(Cl)cc3CCc3cccnc32)CC1 was tested, and the AC50 was 7.79 µM (active). Nc1ccc(Oc2ccc(N)c(N)c2)cc1 was tested, and the outcome was “inactive”. With c1ccc(CNCc2ccccc2)cc1 the outcome was “inactive”. Nc1ccc(Cl)cc1Cl was tested, and the outcome was “inactive”. With [Cl][In]([Cl])[Cl] the outcome was “inactive”. CCCCCCCCCCCCCCCC(=O)OCC was tested, and the outcome was “inactive”. With CC(C)c1ccc(C#N)cc1 the outcome was “inactive”. For CCC(=O)Oc1ccc(/C(CC)=C(\CC)c2ccc(OC(=O)CC)cc2)cc1, the AC50 was 37.8 µM (active). For Cc1cc(O)c(Cl)c(C)c1Cl, the outcome was “inactive”. For CC1=Nc2ccc3ccccc3c2C1(C)C, the outcome was “inactive”. With CCOc1ccc(N)c([N+](=O)[O-])c1 the outcome was “inactive”. For O=CC1CC1, the outcome was “inactive”. In the case of Oc1ccc(Cl)cc1Cc1cc(Cl)ccc1O, the AC50 is reported as 11.1 µM (active). With CCN(Cc1cccc(S(=O)(=O)O)c1)c1ccc(C(=C2C=CC(=[N+](CC)Cc3cccc(S(=O)(=O)[O-])c3)C=C2)c2ccccc2)cc1 the outcome was “inactive”. In the case of O=C1CCCCCCCCCCCCCCCO1, the outcome is reported as “inactive”. With CCCc1ccc(OC)cc1 the outcome was “inactive”. For C=CC(C)(CCC=C(C)C)OC(=O)CC(C)C (stereo not given), the outcome was “inactive”. CCC(CC)C(=O)O was tested, and the outcome was “inactive”. With COC(=O)c1ccccc1OC the outcome was “inactive”. In the case of CCCCC(CC)COCC1CO1 (stereo not given), the outcome is reported as “inactive”. In the case of O=C(c1ccccc1)C1CCC1, the outcome is reported as “inactive”.
